According to PubChem BioAssay (EPA / NIEHS):
“And” between values parts separate entries of the source, which are not always exact repeats. Equal values may be shown once. Results filed as inconclusive are left out. A structure can be active in one record and inactive in another. The source made the active and inactive calls. How the source made its calls, unless noted: active means hit-call score of the fitted dose curve at least 0.9, where 1 is the maximum; inconclusive means response in the unintended direction; inactive means score below 0.9.

How the values were obtained:
[1] = read-out: Transforming Growth Factor (TGFA), TGFA (gene 7039); assay: LTEA_HepaRG_TGFA: Life Technologies and Expression Analysis (LTEA) Assay for Transforming Growth Factor (TGFA) using HepaRG (AID 2283532; active means hit-call score of the fitted dose curve at least 0.9, where 1 is the maximum; inactive means score below 0.9); conditions: mRNA level, 48 h; actives raise or lower the signal
How it was run: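 Gene expression of TGFA was quantified by qRT-PCR after human HepaRG cells were treated for 48 h with test chemicals (eight concentrations, highest 100 uM, 0.5% DMSO). Activity in either direction was fitted relative to DMSO.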

[2] = read-out: Transforming Growth Factor (TGFB1), TGFB1 (gene 7040); assay: LTEA_HepaRG_TGFB1: Life Technologies and Expression Analysis (LTEA) Assay for Transforming Growth Factor (TGFB1) Transporter using HepaRG (AID 2283533; active means hit-call score of the fitted dose curve at least 0.9, where 1 is the maximum; inactive means score below 0.9); conditions: mRNA level, 48 h; actives raise or lower the signal
How it was run: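 HepaRG, 48 h post-plating, switched to serum-free induction medium; chemicals 100 uM top, half-log, 8 pts, 0.5% DMSO, dup; 48 h exposure; RNA → Fluidigm TaqMan qRT-PCR; norm ACTB/GAPDH/POLR2A; bidirectional fit vs DMSO.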

TIMP1, TIMP1 (gene 7076) = assay: LTEA_HepaRG_TIMP1: Life Technologies and Expression Analysis (LTEA) Assay for TIMP1 using HepaRG (AID 2283534; active means hit-call score of the fitted dose curve at least 0.9, where 1 is the maximum; inactive means score below 0.9;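 further: TaqMan qRT-PCR signal normalized to ACTB GAPDH and POLR2A housekeeping genes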); conditions: mRNA level, 48 h; actives raise or lower the signal
How it was run: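 Readout is TIMP1 mRNA level measured by qRT-PCR and normalized to three housekeeping genes. Human HepaRG cells were treated for 48 h in duplicate at eight concentrations up to 100 uM (0.5% DMSO); gain or loss fitted against DMSO.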

[3] = read-out: Tumor necrosis factor receptor 1 (TNFRSF1A), TNFRSF1A (gene 7132); assay: LTEA_HepaRG_TNFRSF1A: Life Technologies and Expression Analysis (LTEA) Assay for Tumor necrosis factor receptor 1 (TNFRSF1A) using HepaRG (AID 2283535; active means hit-call score of the fitted dose curve at least 0.9, where 1 is the maximum; inactive means score below 0.9); conditions: mRNA level, 48 h; actives raise or lower the signal
How it was run: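 Read-out is TNFRSF1A transcript level by TaqMan qRT-PCR, normalized to three housekeeping genes, scored as gain or loss of signal versus 0.5% DMSO. Human HepaRG cells received test chemicals for 48 h at up to 100 uM (half-log series).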

[4] = read-out: Thyroid Hormone Responsive (THRSP), THRSP (gene 7069); assay: LTEA_HepaRG_THRSP: Life Technologies and Expression Analysis (LTEA) Assay for Thyroid Hormone Responsive (THRSP) using HepaRG (AID 2283536; active means hit-call score of the fitted dose curve at least 0.9, where 1 is the maximum; inactive means score below 0.9); conditions: mRNA level, 48 h; actives raise or lower the signal
How it was run: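 Cell model: human HepaRG, approx. 100,000 cells/well, 0.5% DMSO vehicle. Exposure lasts 48 h; phenobarbital 1 mM serves as induction positive control. Gene expression is measured by qRT-PCR against three endogenous control genes.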

[5] = read-out: Cellular tumor antigen p53 (Homo sapiens) (UniProt P04637); assay: LTEA_HepaRG_TP53: Life Technologies and Expression Analysis (LTEA) Assay for Tumor Protein P53 (TP53) using HepaRG (AID 2283537; active means hit-call score of the fitted dose curve at least 0.9, where 1 is the maximum; inactive means score below 0.9); conditions: mRNA level, 48 h; actives raise or lower the signal
How it was run: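 Gain or loss of TP53 mRNA signal is scored relative to 0.5% DMSO after 48 h chemical treatment of HepaRG liver cells, tested in duplicate at eight half-log concentrations up to 100 uM.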

[6] = read-out: UDP glucuronosyltransferase (UGT1A1), UGT1A1 (gene 54658); assay: LTEA_HepaRG_UGT1A1: Life Technologies and Expression Analysis (LTEA) Assay for UDP glucuronosyltransferase (UGT1A1) using HepaRG (AID 2283538; active means hit-call score of the fitted dose curve at least 0.9, where 1 is the maximum; inactive means score below 0.9); conditions: mRNA level, 48 h; actives raise or lower the signal
How it was run: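 UGT1A1 transcript level, measured by qRT-PCR with three housekeeping genes for normalization, after 48 h treatment of human HepaRG cells (0.5% DMSO, duplicates, up to 100 uM, half-log steps, 8 points). Curves fit both directions against DMSO baseline.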

[7] = read-out: UDP glucuronosyltransferase (UGT1A6), UGT1A6 (gene 54578); assay: LTEA_HepaRG_UGT1A6: Life Technologies and Expression Analysis (LTEA) Assay for UDP glucuronosyltransferase (UGT1A6) using HepaRG (AID 2283539; active means hit-call score of the fitted dose curve at least 0.9, where 1 is the maximum; inactive means score below 0.9); conditions: mRNA level, 48 h; actives raise or lower the signal
How it was run: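 HepaRG, 48 h post-plating switch to serum-free induction medium; chemical 48 h, 100 uM top, half-log x8, duplicate, 0.5% DMSO. Phenobarbital 1mM induction control. UGT1A6 mRNA by TaqMan qRT-PCR; gain/loss fit vs DMSO.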

[8] = read-out: X-box binding protein 1 (XBP1), XBP1 (gene 7494); assay: LTEA_HepaRG_XBP1: Life Technologies and Expression Analysis (LTEA) Assay for X-box binding protein 1 (XBP1) using HepaRG (AID 2283540; active means hit-call score of the fitted dose curve at least 0.9, where 1 is the maximum; inactive means score below 0.9); conditions: mRNA level, 48 h; actives raise or lower the signal
How it was run: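 Transcript levels of XBP1, measured by qRT-PCR and normalised to three housekeeping genes, were fitted bidirectionally relative to 0.5% DMSO controls. Human HepaRG cells received eight-point half-log dilutions from 100 uM for 48 h.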

[9] = LTEA_HepaRG_LDH_cytotoxicity: Cytotoxicity Assessment in the Life Technologies and Expression Analysis (LTEA) Assay (AID 2283563)
How it was run: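 Cells were thawed and plated for 48 h. Medium was then replaced with serum-free induction medium. Chemicals (8 half-log points, maximum 100 uM, 0.5% DMSO) were added in duplicate for 48 h, after which spent medium was assayed for LDH.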

[10] = TOX21_p53_BLA_p2_viability: Viability Assessment in the Tox21 HCT-116 p53 Agonism Beta-lactamase Assay, Phase 2 (AID 2283591);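 further: compound exposure lasted 16 h at 37 °C; actives lower the ATP signal meaning cytotoxicity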
How it was run: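 HCT-116 p53-bla cells (4000/well) rested 5 h at 37C, then received compounds in DMSO (217-fold dilution) for 16 h at 37C, 5% CO2. After the CCF4 read, CellTiter-Glo was added; ATP luminescence was read after 30 min at room temperature.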

[11] = molecular target: Cellular tumor antigen p53 (Homo sapiens) (UniProt P04637); assay: TOX21_p53_BLA_p2_ratio: Tox21 HCT-116 p53 Agonism Beta-lactamase Assay, Ratio, Phase 2 (AID 2283592)
Chain of Cellular tumor antigen p53 (Homo sapiens) (P04637 whole entry, looked up): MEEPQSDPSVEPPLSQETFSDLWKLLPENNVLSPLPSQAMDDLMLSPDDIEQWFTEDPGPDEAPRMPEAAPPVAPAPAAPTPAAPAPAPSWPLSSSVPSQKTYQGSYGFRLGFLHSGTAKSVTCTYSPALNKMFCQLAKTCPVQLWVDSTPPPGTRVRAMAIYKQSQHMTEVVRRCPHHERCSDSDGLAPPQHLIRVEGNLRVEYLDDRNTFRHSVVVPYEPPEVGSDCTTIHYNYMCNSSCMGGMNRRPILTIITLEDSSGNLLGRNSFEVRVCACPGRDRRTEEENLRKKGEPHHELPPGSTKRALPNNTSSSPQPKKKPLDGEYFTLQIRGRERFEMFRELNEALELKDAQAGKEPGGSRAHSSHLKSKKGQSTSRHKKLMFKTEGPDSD
How it was run: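 Plated HCT116 p53-bla cells (4000/well) received compound after 5 h, then 16 h at 37C/5% CO2. CCF4-AM added, 2 h RT. Ratio of 460 to 530 nm emission taken as the p53 reporter signal.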

[12] = TOX21_p53_BLA_p3_viability: Viability Assessment in the Tox21 HCT-116 p53 Agonism Beta-lactamase Assay, Phase 3 (AID 2283593);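 further: cells exposed to compound for 16 h before reading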
How it was run: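 HCT-116 cells (4000/well) rested 5 h at 37C, then got DMSO compounds by pin tool (217-fold dilution) for 16 h at 37C, 5% CO2. After the bla read, CellTiter-Glo was added and luminescence read at 30 min, room temperature.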

[13] = molecular target: Cellular tumor antigen p53 (Homo sapiens) (UniProt P04637); assay: TOX21_p53_BLA_p3_ratio: Tox21 HCT-116 p53 Agonism Beta-lactamase Assay, Ratio, Phase 3 (AID 2283596)
How it was run: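 Cells were seeded at 4000/well, rested 5 h at 37C, then dosed with DMSO compound solutions (217-fold dilution) for 16 h. CCF4-AM substrate was loaded for 2 h at room temperature, and the 460/530 nm emission ratio was fitted for gain of signal versus DMSO.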

[14] = TOX21_p53_BLA_p4_viability: Viability Assessment in the Tox21 HCT-116 p53 Agonism Beta-lactamase Assay, Phase 4 (AID 2283597);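 further: hits lower the luminescence signal meaning cytotoxicity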
How it was run: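 Readout: ATP luminescence (CellTiter-Glo), measured 30 min after reagent addition at RT. The reagent followed a 2 h CCF4-AM incubation, and the cells had been exposed to compound for 16 h at 37C.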

[15] = molecular target: Cellular tumor antigen p53 (Homo sapiens) (UniProt P04637); assay: TOX21_p53_BLA_p5_ratio: Tox21 HCT-116 p53 Agonism Beta-lactamase Assay, Ratio, Phase 5 (AID 2283599)
How it was run: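 HCT-116 cells carrying a p53-inducible beta-lactamase reporter were seeded at 4000 cells/well and dosed after 5 h with compound in DMSO (217-fold dilution). After 16 h at 37C, CCF4-AM substrate was added for 2 h, and the 460/530 nm emission ratio was scored as gain-of-signal versus DMSO.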

[16] = TOX21_p53_BLA_p5_viability: Viability Assessment in the Tox21 HCT-116 p53 Agonism Beta-lactamase Assay, Phase 5 (AID 2283600)
How it was run: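 Workflow: seed 4000 cells per well, wait 5 h, add compounds (DMSO, 217-fold dilution), incubate 16 h, load CCF4-AM 2 h, add CellTiter-Glo, read luminescence after 30 min.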

[17] = molecular target: Cellular tumor antigen p53 (Homo sapiens) (UniProt P04637); assay: TOX21_p53_BLA_p4_ratio: Tox21 HCT-116 p53 Agonism Beta-lactamase Assay, Ratio, Phase 4 (AID 2283601)
How it was run: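 HCT116 cells carrying an inducible beta-lactamase reporter were plated at 4000 cells/well, rested 5 h, then exposed to compounds in DMSO (217-fold dilution) for 16 h at 37C. CCF4-AM substrate was loaded 2 h at room temperature; 460/530 nm emission ratio scored gain-of-signal versus DMSO.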

[18] = Tanguay_ZF_120hpf_MORT_legacy: (Legacy) Oregon State University Tanguay Lab 120 Hour Post-fertilization zebrafish Assay for Mortality (AID 2283633)
How it was run: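 5D WT zebrafish, chorion removed 4 hpf; 1 embryo/well from 6 hpf; static exposure to 120 hpf, 28C, dark, sealed. Final DMSO 0.64%. Readout: binary mortality, brightfield, 24 + 120 hpf; DMSO as negative control.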

[19] = ATG_XTT_Cytotoxicity: Cytotoxicity Assessment in the Attagene TRANS-FACTORIAL HepG2 Assay (AID 2283584)
How it was run: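 Cells: human HepG2, transiently transfected with MRTU reporter constructs. Exposure 24 h. Readout: XTT, cell number. Baseline/neg ctrl DMSO; loss-of-signal scored.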

Measured: AC50

O=C(O)c1ccc([N+](=O)[O-])cc1
active: [3] 0.646 µM
not listed: [19]
inactive: all other assays above

O=c1[nH]nnc2ccccc12
inactive: [19] | [10] | [11] | [12] | [13] | [14] | [15] | [16] | [17]

c1ccc2sc(SN(C3CCCCC3)C3CCCCC3)nc2c1
inactive: [19]

Cc1cccc(C)c1C
inactive: [19]

Nc1cccc(S(=O)(=O)c2cccc(N)c2)c1
inactive: [19] | [10] | [11] | [12] | [13] | [14] | [15] | [16] | [17]

COC(=O)OC
inactive: [19] | [10] | [11] | [12] | [13] | [14] | [15] | [16] | [17]

Cc1cccc(C)c1[N+](=O)[O-]
inactive: [19]

CCn1c2ccccc2c2cc(N)ccc21
active: [11] 65.1 µM and 74.2 µM | [13] 68 µM | [17] 64 µM
inactive: [19] | [10] | [11] | [12] | [13] | [14] | [15] | [16] | [17]

CC(C)(C#N)c1cc(Cn2cncn2)cc(C(C)(C)C#N)c1
inactive: [19] | [10] | [11] | [12] | [13] | [14] | [15] | [16] | [17]

CC1(C)CCC(C)(C)c2cc(C(=O)Nc3ccc(C(=O)O)cc3)ccc21
active: [10] 28.1 µM | [11] 61.2 µM | [12] 46.1 µM | [13] 72.4 µM | [14] 32.5 µM | [15] 46.2 µM | [16] 39.5 µM | [17] 46.9 µM
inactive: [19]

O=C1OC2(c3cc(Br)c(O)c(Br)c3Oc3c2cc(Br)c(O)c3Br)c2c(Cl)c(Cl)c(Cl)c(Cl)c21
inactive: [19] | [11] | [13] | [15] | [16]
active: [10] 46.2 µM and 19.8 µM | [11] 16.8 µM | [12] 48.3 µM and 20.9 µM | [13] 50.7 µM | [14] 50.2 µM and 23.6 µM | [15] 50.2 µM | [17] 48.7 µM and 26.5 µM

CC(=O)/C=C/C1=C(C)CCCC1(C)C
inactive: [19]

BrC1CCC(Br)C(Br)CCC(Br)C(Br)CCC1Br (stereo not drawn)
inactive: [19] | [12] | [15] | [16]
active: [10] 18.1 µM and 18.2 µM | [11] 53.1 µM and 45.9 µM | [12] 15.1 µM | [13] 65.6 µM and 38.4 µM | [14] 40.1 µM and 19.6 µM | [17] 63.7 µM and 50.3 µM

O=C(COc1ccc(Cl)cc1)N1CCN(Cc2ccc3c(c2)OCO3)CC1
inactive: [19]
